# NPYLR7 agonist: mosquito NPYLR7 agonism | activation, % at 10 µM | 270,000 compounds, 0.15% hits | HEK293T NPYLR7/Galpha15, GCaMP6s calcium fluorescence; in the data active means activation above about 40%;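 further: 0% = vehicle and 100% = reference agonist at the receptor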
# hcGAS inh: inhibitors of human cGAS; Q8N884; recombinant h-cGAS, ATP depletion, Kinase-Glo luminescence; inhibition, % at 12.5 µM; 290,000 compounds, 0.081% hits;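 further: 0% = vehicle reaction and 100% = reaction without DNA for no activity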
# mcGAS lum: inhibitors of mouse cGAS; 160,000 compounds, 0.15% hits; recombinant cGAS, Kinase-Glo ATP depletion luminescence; inhibition, % at 12.5 µM; Q8C6L5;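 further: 0% = negative control wells and 100% = reference inhibitor with no enzyme activity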
# Target sequence (Q8C6L5 whole entry, looked up): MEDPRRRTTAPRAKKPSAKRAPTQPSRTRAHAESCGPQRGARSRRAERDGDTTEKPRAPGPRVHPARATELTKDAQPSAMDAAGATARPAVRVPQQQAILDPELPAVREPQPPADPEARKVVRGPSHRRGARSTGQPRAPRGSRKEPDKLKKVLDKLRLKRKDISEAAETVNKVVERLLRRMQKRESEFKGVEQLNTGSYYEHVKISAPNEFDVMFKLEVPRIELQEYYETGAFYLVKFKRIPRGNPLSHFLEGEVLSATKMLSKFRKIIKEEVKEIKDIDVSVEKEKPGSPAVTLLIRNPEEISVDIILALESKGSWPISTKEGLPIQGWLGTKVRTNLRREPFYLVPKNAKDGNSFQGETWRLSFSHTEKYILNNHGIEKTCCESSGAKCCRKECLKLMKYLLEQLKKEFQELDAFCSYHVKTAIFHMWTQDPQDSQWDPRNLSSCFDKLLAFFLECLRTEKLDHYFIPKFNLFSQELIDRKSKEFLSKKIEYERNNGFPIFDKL
# * = called active by the depositor; / = no result given; + = active, no number; ! = repeats disagree. Most compounds without a hit are left out; they make up all but 0.28% or so of the library. Unless noted, no stated cut-off is given here; in the data, active means inhibition above about 40%; inactive means the rest.
SMILES,NPYLR7 agonist,hcGAS inh,mcGAS lum
COCc1cc(C)nc(NN=Cc2ccc(-c3ccc(Br)cc3)o2)c1C#N,-24.8,2.4,0.9
CC1CC1C(=O)NC1CCN(C(=O)C2CC2)CC1 (configuration not stated),15.0,-12.3,-5.5
Cc1ccnc(SCc2cc(=O)c(OC(=O)COc3ccccc3C)co2)n1,-7.4,-1.5,-6.3
CC(=O)Nc1ccc(Cl)c(C(=O)N2CCCCC2C(=O)O)c1 (configuration not stated),21.6,-3.6,/
O=C(C1CCCO1)N1CCCN(S(=O)(=O)NCc2ccccc2)CC1 (configuration not stated),/,-5.4,-5.6
COC(=O)Cc1ccc(C(=O)CCl)s1,12.9,-3.9,56.4*
O=C(O)c1cccnc1C(=O)O,3.3,53.5*!,-3.7
COc1cc(C=C2C(=O)N(C)C(=O)N(C)C2=O)cc(I)c1O,4.8,11.7,11.9
N#CCCCSc1nc2ccccc2c(=O)n1CC1CCCO1 (configuration not stated),7.3,-2.4,-3.1
O=C1NC(=S)S/C1=C/c1cc(Br)c(O)c(Br)c1,24.0,34.5,42.5*
CCCn1c2c(c(=O)n(C)c1=O)C(=O)C(=Cc1ccc(N(C)C)cc1)N2,259.1*,-2.2,-5.4
CCCCCOc1ccc(/C=C2\SC(=S)N(CC(=O)O)C2=O)cc1OC,-7.0,-1.0,1.1
NC(=O)C1CCN(C(=O)CCc2ccsc2)CC1,-4.0,-3.4,/
CNc1cncc(-c2ccc(N)cc2)n1,0.7,0.9,/
O=C1NC(=S)SC1=Cc1cccc(C(F)(F)F)c1,0.7,30.8,82.1*
CCOC(=O)C1=C(C)N=C2SCC(=O)N2C1c1cccs1 (configuration not stated),14.0,-2.8,/
O=C1/C(=C/c2cccc(Cl)c2)Oc2c1ccc(O)c2CN1CCN(CCO)CC1,50.4*,15.0,12.3
O=c1oc2ccc3ccccc3c2cc1-c1nnc(-c2ccccc2)o1,-6.2,46.4*,-2.0
Cc1cc(O)c(CN2CCN(C)CC2)c2c1C(=O)/C(=C/c1cc3cc(Br)ccc3o1)O2,4.4,-8.5,-7.4
Cc1ccc(S(=O)(=O)N2CCN(C(=O)/C=C/c3cnn(C)c3)CC2)c(C)c1,9.1,-5.2,/
Clc1ccc2c(-n3ccnc3)ccnc2c1,-11.4,56.9*,/
CC1(C)CC(c2[nH]cnc2-c2ccccc2)CCO1 (configuration not stated),58.3*,1.5,/
COc1cc(/C=C(/C#N)c2nc3cc(Cl)ccc3s2)ccc1O,102.4*,-16.1,/
CN(Cc1ncc[nH]1)CC1CC(=O)N(C2CCCC2)C1 (configuration not stated),10.7,-8.1,/
N#Cc1c(-c2ccccc2)cc(=O)n2c1[nH]c1ccccc12,3.7,1.2,/
SMILES,NPYLR7 agonist,hcGAS inh,mcGAS lum
CCOC(=O)c1cc(-c2cccc(NC(=O)c3cccc(OC)c3)c2)n(-c2ccc(F)cc2)n1,16.9,-0.3,-3.6
N#CC(=Cc1ccc(C=C(C#N)c2nnc3n2CCCCC3)cc1)c1nnc2n1CCCCC2,2.5,-3.3,/
C[C@H]1O[C@H](O[C@@H]2[C@@H](O[C@H]3CC[C@@]4(C)C(CC[C@]5(C)C4CC=C4[C@@H]6CC(C)(C)CC[C@]6(C(=O)O)CC[C@]45C)[C@]3(C)CO)OC[C@@H](O)[C@H]2O)[C@@H](O)[C@H](O)[C@@H]1O (some centres not stated),53.1*,0.9,/
Nc1nc2nc(Br)[nH]c2c(=O)[nH]1,-3.3,51.7*,12.2
O=C(c1cc(COc2cccc(F)c2)[nH]n1)N1CC(N2CCOCC2)C1,2.3,-2.3,/
Cc1ccc(C(=O)C=Cc2ccc(N(C)C)cc2)o1,75.3*,-7.2,/
CCN1C(=Cc2cc(C)[n+](CCO)c(C)c2)Sc2ccccc21,45.5,2.0,-1.0
COc1ccc(NC[C@@H]2C=C(C)[C@H](Cc3nnc(C)o3)C[C@H]2C(C)C)cn1,54.5*,-5.4,-5.7
COc1cc(C2CN(C(=O)CC(C)(C)C)CC2C(=O)NCC(C)C)cc(OC)c1OC (configuration not stated),7.1,0.5,/
COc1cccc(CCNC(=O)c2cn(CCN3CCCCC3)nn2)c1OC,5.7,-8.8,-10.0
CN(C)c1ccc(Sc2nnc(NC(=O)C(C)(C)C)s2)cc1,-4.3,-2.3,-3.7
O=c1cc(-c2ccccc2)oc2cc(O)cc(O)c12,-2.4,7.6,-1.4
Cc1cc[n+](C2=C(c3c(C)[nH]n(-c4ccc(F)cc4)c3=O)C(=O)N(C(C)C)C2=O)cc1C,-5.8,-2.4,-2.2
CC[C@@]1(O)C(=O)OCc2c1cc1n(c2=O)Cc2cc3c(CN(C)C)c(O)ccc3nc2-1,88.2*,-3.0,/
O=[N+]([O-])c1ccc2nc(-c3nc4ccc([N+](=O)[O-])cc4[nH]3)[nH]c2c1,3.8,-6.9,/
O=C(NCc1cccc(C(F)(F)F)c1)c1csc(CSc2nnc(Cc3ccccc3)n2-c2ccccc2)n1,-2.4,-3.3,-4.8
CCOc1ccc(-c2nnc3ccc(SCC(=O)Nc4ccc(C)c(Cl)c4)nn23)cc1,16.4,-5.2,-6.6
CCOc1cc(C=C2SC(=S)N(c3ccc(OC)cc3)C2=O)ccc1O,-4.4,-6.9,-6.0
CC(C)C(NCC(=O)Nc1ccccc1C(N)=O)c1ccccc1 (configuration not stated),8.0,-4.9,/
COC(=O)C1CCN(S(=O)(=O)c2cc(Br)ccc2Br)CC1,5.4,3.5,/
O=C(OC[C@H]1O[C@H](OC(=O)c2cc(O)c(O)c(OC(=O)c3cc(O)c(O)c(O)c3)c2)[C@H](OC(=O)c2cc(O)c(O)c(OC(=O)c3cc(O)c(O)c(O)c3)c2)[C@@H](OC(=O)c2cc(O)c(O)c(OC(=O)c3cc(O)c(O)c(O)c3)c2)[C@@H]1OC(=O)c1cc(O)c(O)c(OC(=O)c2cc(O)c(O)c(O)c2)c1)c1cc(O)c(O)c(OC(=O)c2cc(O)c(O)c(O)c2)c1,-13.4,51.3*,/
CCN(CC)C1=CC2=CC(=C(C#N)C#N)CCC2CC1 (configuration not stated),614.6*,-0.1,-1.7
COc1cccc(C(=O)NCC2=CCCN(Cc3cnc[nH]3)C2)c1,-2.6,6.9,/
O=c1oc2c(CN3CCN(CCO)CC3)c(O)ccc2cc1-c1ccc(Cl)cc1,7.1,-7.8,-7.2
NS(=O)(=O)c1ccc2[nH]c(=O)c3n[nH]c(=O)n3c2c1,11.2,3.8,/
SMILES,NPYLR7 agonist,hcGAS inh,mcGAS lum
CCN1CCN(c2ccc(C(=O)C=Cc3ccc(O)c(OC)c3)cc2F)CC1,92.9*,-8.0,/
C#CCOCC(O)CN(Cc1cccn1Cc1ccccc1C)C1CC1 (configuration not stated),35.2,-4.6,41.1*
O=C1NC(=S)S/C1=C/c1cccc(O)c1,-1.6,-4.3,/
O=C(CN1CCOCC1)N1N=C(c2ccc(Br)cc2)CC1c1nc2ccccc2[nH]1 (configuration not stated),8.9,-5.3,-4.9
CCN1/C(=C\C=C2/SC(=NCc3ccccc3)N(C)C2=O)Sc2ccccc21,-5.0,0.0,1.3
CCc1csc(CNC(=O)c2ccc(NCc3cnn(C)c3)nc2)n1,0.7,-1.6,-5.3
COCCN(Cc1ccc(C(C)(C)C)cc1)Cc1cccn1Cc1cccc(C)c1,17.2,0.6,-2.8
COc1ccc(/C=C2\SC(=S)N(C(CCSC)C(=O)O)C2=O)cc1OC (configuration not stated),-2.4,-8.4,-3.3
CC1N(C)c2ccc(C=Cc3cc[n+](C)cc3)cc2C1(C)C (configuration not stated),66.7*,-16.3,/
O=c1cc(O)c2ccc(O)cc2o1,3.1,2.9,0.5

# Screening results from PubChem BioAssay.
